# Assay results as given in the supplement of paper PMC8728848.
# This is one part of a sample in which the strongest signals are shown more often than they occur.
# B1: DC-Sign-R (Homo sapiens), Q9H2X3 (protein)
# chain: MSDSKEPRVQQLGLLEEDPTTSGIRLFPRDFQFQQIHGHKSSTGCLGHGALVLQLLSFMLLAGVLVAILVQVSKVPSSLSQEQSEQDAIYQNLTQLKAAVGELSEKSKLQEIYQELTQLKAAVGELPEKSKLQEIYQELTRLKAAVGELPEKSKLQEIYQELTRLKAAVGELPEKSKLQEIYQELTRLKAAVGELPEKSKLQEIYQELTELKAAVGELPEKSKLQEIYQELTQLKAAVGELPDQSKQQQIYQELTDLKTAFERLCRHCPKDWTFFQGNCYFMSNSQRNWHDSVTACQEVRAQLVVIKTAEEQNFLQLQTSRSNRFSWMGLSDLNQEGTWQWVDGSPLSPSFQRYWNSGEPNNSGNEDCAEFSGSGWNDNRCDVDNYWICKKPAACFRDE
# What was measured:
# Experiment in all cases: glycan array binding signal (z-score within array); higher = stronger binding
# Settings in all cases: glycan notation: IUPAC condensed, linker removed
# [1] = biological target: Fuc(a1-2)Gal(b1-3)GalNAc(b1-4)[Neu5Ac(a2-3)]Gal(b1-4)Glc
# Summary of the method: (§1)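 Arrays were curated from the Consortium for Functional Glycomics database, 3228 in total, and kept only where the protein sequence was available. Binding is expressed as a within-array Z-score. This score was averaged across arrays of the same protein sequence at different concentrations or buffers and across linkers, and negative values can be read as non-binding.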
# [2] = biological target: Fuc(a1-2)Gal(b1-4)GlcNAc(b1-2)Man
# Summary of the method: as §1
# [3] = biological target: Fuc(a1-2)Gal(b1-4)GlcNAc(b1-2)[Fuc(a1-2)Gal(b1-4)GlcNAc(b1-4)]Man(a1-3)[Fuc(a1-2)Gal(b1-4)GlcNAc(b1-2)Man(a1-6)]Man(b1-4)GlcNAc(b1-4)GlcNAc
# Summary of the method: as §1
# [4] = biological target: Fuc(a1-2)Gal(b1-4)GlcNAc(b1-6)GalNAc
# Summary of the method: as §1
# [5] = biological target: Fuc(a1-2)Gal(b1-4)[Fuc(a1-3)]GlcNAc(b1-3)Gal(b1-4)[Fuc(a1-3)]GlcNAc(b1-3)Gal(b1-4)[Fuc(a1-3)]GlcNAc
# Summary of the method: as §1
# Fuc(a1-2)Gal6S(b1-4)Glc = biological target: Fuc(a1-2)Gal6S(b1-4)Glc
# Summary of the method: as §1
# [6] = biological target: Fuc(a1-2)[Gal(a1-3)]Gal(b1-4)[Fuc(a1-3)]GlcNAc
# Summary of the method: as §1
# [7] = biological target: Fuc(a1-2)[GalNAc(a1-3)]Gal(b1-3)GalNAc(a1-3)[Fuc(a1-2)]Gal(b1-4)GlcNAc
# Summary of the method: as §1
# [8] = biological target: Fuc(a1-2)[GalNAc(a1-3)]Gal(b1-4)GlcNAc(b1-2)Man(a1-3)[Fuc(a1-2)[GalNAc(a1-3)]Gal(b1-4)GlcNAc(b1-2)Man(a1-6)]Man(b1-4)GlcNAc(b1-4)GlcNAc
# Summary of the method: as §1
# [9] = biological target: Fuc(a1-3)[Gal(b1-4)]GlcNAc(b1-3)Gal(b1-4)[Fuc(a1-3)]GlcNAc(b1-3)Gal(b1-4)[Fuc(a1-3)]GlcNAc
# Summary of the method: as §1
# Gal(a1-3)Gal(b1-4)Glc = biological target: Gal(a1-3)Gal(b1-4)Glc
# Summary of the method: as §1
# [10] = biological target: Gal(a1-4)Gal(b1-3)GlcNAc(b1-2)Man(a1-3)[Gal(a1-4)Gal(b1-3)GlcNAc(b1-2)Man(a1-6)]Man(b1-4)GlcNAc(b1-4)GlcNAc
# Summary of the method: as §1
# [11] = biological target: Gal(a1-4)Gal(b1-4)GlcNAc(b1-2)Man(a1-3)[Gal(a1-4)Gal(b1-4)GlcNAc(b1-2)Man(a1-6)]Man(b1-4)GlcNAc(b1-4)GlcNAc
# Summary of the method: as §1
# Gal(a1-6)Glc = biological target: Gal(a1-6)Glc
# Summary of the method: as §1
# [12] = biological target: Gal(b1-3)GalNAc(a1-3)[Fuc(a1-2)]Gal(b1-4)GlcNAc
# Summary of the method: as §1
# [13] = biological target: Gal(b1-3)GlcNAc(b1-3)Gal(b1-4)GlcNAc(b1-3)Gal(b1-4)GlcNAc(b1-2)[Gal(b1-3)GlcNAc(b1-3)Gal(b1-4)GlcNAc(b1-3)Gal(b1-4)GlcNAc(b1-6)]Man(a1-6)[Gal(b1-3)GlcNAc(b1-3)Gal(b1-4)GlcNAc(b1-3)Gal(b1-4)GlcNAc(b1-2)Man(a1-3)]Man(b1-4)GlcNAc(b1-4)[Fuc(a1-6)]GlcNAc
# Summary of the method: as §1
# [14] = biological target: Gal(b1-3)GlcNAc(b1-3)Gal(b1-4)GlcNAc(b1-6)[Gal(b1-3)GlcNAc(b1-3)]Gal(b1-4)Glc
# Summary of the method: as §1
# [15] = biological target: Gal(b1-4)GlcNAc(b1-2)Man(a1-6)[Man(a1-3)]Man(b1-4)GlcNAc(b1-4)GlcNAc
# Summary of the method: as §1
# [16] = biological target: Gal(b1-4)GlcNAc(b1-2)[Gal(b1-4)GlcNAc(b1-6)]Man(a1-6)[Gal(b1-4)GlcNAc(b1-2)Man(a1-3)]Man(b1-4)GlcNAc(b1-4)GlcNAc
# Summary of the method: as §1
# [17] = biological target: Gal(b1-4)GlcNAc(b1-3)Gal(b1-4)GlcNAc(b1-2)[Gal(b1-4)GlcNAc(b1-3)Gal(b1-4)GlcNAc(b1-6)]Man(a1-6)[Gal(b1-4)GlcNAc(b1-3)Gal(b1-4)GlcNAc(b1-2)Man(a1-3)]Man(b1-4)GlcNAc(b1-4)GlcNAc
# Summary of the method: as §1
# [18] = biological target: Gal(b1-4)GlcNAc(b1-3)Gal(b1-4)GlcNAc(b1-3)[Gal(b1-4)GlcNAc(b1-3)Gal(b1-4)GlcNAc(b1-6)]GalNAc
# Summary of the method: as §1
# Gal6S(b1-4)Glc = biological target: Gal6S(b1-4)Glc
# Summary of the method: as §1
# [19] = biological target: GalNAc3S(b1-4)[Fuc(a1-3)]GlcNAc
# Summary of the method: as §1
# [20] = biological target: GlcNAc(b1-2)[GlcNAc(b1-4)]Man(a1-3)[GlcNAc(b1-4)][GlcNAc(b1-2)Man(a1-6)]Man(b1-4)GlcNAc(b1-4)GlcNAc
# Summary of the method: as §1
# [21] = biological target: GlcNAc(b1-3)Gal(b1-4)GlcNAc(b1-2)Man(a1-3)[GlcNAc(b1-3)Gal(b1-4)GlcNAc(b1-2)Man(a1-6)]Man(b1-4)GlcNAc(b1-4)[Fuc(a1-6)]GlcNAc
# Summary of the method: as §1
# [22] = biological target: GlcNAc(b1-3)Gal(b1-4)GlcNAc(b1-2)[GlcNAc(b1-3)Gal(b1-4)GlcNAc(b1-6)]Man(a1-6)[GlcNAc(b1-3)Gal(b1-4)GlcNAc(b1-2)Man(a1-3)]Man(b1-4)GlcNAc(b1-4)GlcNAc
# Summary of the method: as §1
# [23] = biological target: Man(a1-2)Man(a1-6)[Man(a1-3)]Man(a1-6)[Man(a1-2)Man(a1-2)Man(a1-3)]Man(b1-4)GlcNAc(b1-4)GlcNAc
# Summary of the method: as §1
# Man(a1-3)[Man(a1-6)]Man = biological target: Man(a1-3)[Man(a1-6)]Man
# Summary of the method: as §1
# MurNAc(b1-4)GlcNAc = biological target: MurNAc(b1-4)GlcNAc
# Summary of the method: as §1
# [24] = biological target: Neu5Ac(a2-3)Gal(b1-3)[Fuc(a1-4)]GlcNAc(b1-3)Gal(b1-4)[Fuc(a1-3)]GlcNAc
# Summary of the method: as §1
# [25] = biological target: Neu5Ac(a2-3)Gal(b1-3)[GlcNAc(b1-6)]GalNAc
# Summary of the method: as §1
# [26] = biological target: Neu5Ac(a2-3)Gal(b1-4)GlcNAc(b1-3)Gal(b1-4)GlcNAc(b1-2)Man(a1-3)[Neu5Ac(a2-3)Gal(b1-4)GlcNAc(b1-3)Gal(b1-4)GlcNAc(b1-2)Man(a1-6)]Man(b1-4)GlcNAc(b1-4)GlcNAc
# Summary of the method: as §1
# [27] = biological target: Neu5Ac(a2-3)Gal(b1-4)GlcNAc(b1-3)Gal(b1-4)GlcNAc(b1-3)GalNAc
# Summary of the method: as §1
# [28] = biological target: Neu5Ac(a2-3)Gal(b1-4)GlcNAc6S
# Summary of the method: as §1
# [29] = biological target: Neu5Ac(a2-3)Gal(b1-4)[Fuc(a1-3)]GlcNAc6S
# Summary of the method: as §1
# [30] = biological target: Neu5Ac(a2-3)Gal6S(b1-4)GlcNAc
# Summary of the method: as §1
# [31] = biological target: Neu5Ac(a2-3)[Neu5Ac(a2-6)]GalNAc
# Summary of the method: as §1
# [32] = biological target: Neu5Ac(a2-6)Gal(b1-4)GlcNAc(b1-2)Man(a1-3)[Neu5Ac(a2-6)Gal(b1-4)GlcNAc(b1-2)Man(a1-6)]Man(b1-4)GlcNAc(b1-4)[Fuc(a1-6)]GlcNAc
# Summary of the method: as §1
# [33] = biological target: Neu5Ac(a2-6)Gal(b1-4)GlcNAc(b1-2)[Neu5Ac(a2-6)Gal(b1-4)GlcNAc(b1-4)]Man(a1-3)[GlcNAc(b1-4)][Neu5Ac(a2-6)Gal(b1-4)GlcNAc(b1-2)[Neu5Ac(a2-6)Gal(b1-4)GlcNAc(b1-6)]Man(a1-6)]Man(b1-4)GlcNAc(b1-4)GlcNAc
# Summary of the method: as §1
# [34] = biological target: Neu5Ac(a2-6)Gal(b1-4)GlcNAc(b1-3)Gal(b1-4)GlcNAc
# Summary of the method: as §1
# [35] = biological target: Neu5Ac(a2-6)Gal(b1-4)GlcNAc(b1-3)Gal(b1-4)GlcNAc(b1-2)Man(a1-3)[Neu5Ac(a2-6)Gal(b1-4)GlcNAc(b1-3)Gal(b1-4)GlcNAc(b1-2)Man(a1-6)]GalNAc
# Summary of the method: as §1
# [36] = biological target: Neu5Ac(a2-6)Gal(b1-4)GlcNAc(b1-3)Gal(b1-4)GlcNAc(b1-3)Gal(b1-4)GlcNAc(b1-2)Man(a1-3)[Neu5Ac(a2-6)Gal(b1-4)GlcNAc(b1-3)Gal(b1-4)GlcNAc(b1-3)Gal(b1-4)GlcNAc(b1-2)Man(a1-6)]GalNAc
# Summary of the method: as §1
# [37] = biological target: Neu5Ac(b2-6)Gal(b1-4)GlcNAc
# Summary of the method: as §1
# [38] = biological target: Neu5Gc(a2-8)Neu5Gc(a2-3)Gal(b1-4)GlcNAc(b1-3)Gal(b1-4)GlcNAc
# Summary of the method: as §1
binder,measurement,setting,value
B1,glycan array binding signal (z-score),[1],-0.074
same,glycan array binding signal (z-score),[2],1.11
same,glycan array binding signal (z-score),[3],-0.8
same,glycan array binding signal (z-score),[4],-0.508
same,glycan array binding signal (z-score),[5],-0.308
same,glycan array binding signal (z-score),Fuc(a1-2)Gal6S(b1-4)Glc,-0.528
same,glycan array binding signal (z-score),[6],0.112
same,glycan array binding signal (z-score),[7],-0.817
same,glycan array binding signal (z-score),[8],-0.72
same,glycan array binding signal (z-score),[9],-0.384
same,glycan array binding signal (z-score),Gal(a1-3)Gal(b1-4)Glc,-0.655
same,glycan array binding signal (z-score),[10],-0.125
same,glycan array binding signal (z-score),[11],-0.683
same,glycan array binding signal (z-score),Gal(a1-6)Glc,-0.326
same,glycan array binding signal (z-score),[12],1.15
same,glycan array binding signal (z-score),[13],2.5
same,glycan array binding signal (z-score),[14],-0.833
same,glycan array binding signal (z-score),[15],3
same,glycan array binding signal (z-score),[16],-0.33
same,glycan array binding signal (z-score),[17],3.03
same,glycan array binding signal (z-score),[18],0.59
same,glycan array binding signal (z-score),Gal6S(b1-4)Glc,-0.744
same,glycan array binding signal (z-score),[19],-0.794
same,glycan array binding signal (z-score),[20],2.91
same,glycan array binding signal (z-score),[21],0.094
same,glycan array binding signal (z-score),[22],2.48
same,glycan array binding signal (z-score),[23],-0.019
same,glycan array binding signal (z-score),Man(a1-3)[Man(a1-6)]Man,-0.857
same,glycan array binding signal (z-score),MurNAc(b1-4)GlcNAc,0.448
same,glycan array binding signal (z-score),[24],-0.503
same,glycan array binding signal (z-score),[25],2.7
same,glycan array binding signal (z-score),[26],1.11
same,glycan array binding signal (z-score),[27],2.49
same,glycan array binding signal (z-score),[28],-0.795
same,glycan array binding signal (z-score),[29],-0.531
same,glycan array binding signal (z-score),[30],-0.255
same,glycan array binding signal (z-score),[31],0.964
same,glycan array binding signal (z-score),[32],-0.156
same,glycan array binding signal (z-score),[33],3.11
same,glycan array binding signal (z-score),[34],-0.464
same,glycan array binding signal (z-score),[35],4.44
same,glycan array binding signal (z-score),[36],2.81
same,glycan array binding signal (z-score),[37],3.63
same,glycan array binding signal (z-score),[38],1.55
